Test results: the supplement of paper PMC13380429

Tested on: Vero E6 infected with SARS-CoV-2
Experiment: inhibition of SARS-CoV-2 cytopathic effect; higher = more antiviral protection, active = above 15
Details: 8.33 nM; 48 h

Q: With `Cc1cc(NC(=O)C2=C(O)c3ccccc3S(=O)(=O)N2C)no1` [isoxicam] as the molecule, how does the “inhibition of SARS-CoV-2 cytopathic effect” value (“inhibition” for short) read?
A: -3.12% (inactive)

Q: For `CCCCCCOc1nsnc1C1=CCCN(C)C1` [xanomeline], which “inhibition” value is on record?
A: -0.07% (inactive)

Q: With `COc1cc2c(cc1O)CC[C@@H]1[C@@H]2CC[C@]2(C)[C@@H](O)CC[C@@H]12` [2-methoxyestradiol] as the molecule, how does the “inhibition” value read?
A: 0.66% (inactive)

Q: For `Nc1ncnc2c1c(-c1cnc3[nH]ccc3c1)nn2C1CCCC1`, which “inhibition” value is on record?
A: -0.16% (inactive)

Q: With `O=C(O)c1cn(C2CC2)c2cc(N3CCNCC3)c(F)cc2c1=O` [ciprofloxacin] as the molecule, how does the “inhibition” value read?
A: -1.59% (inactive)

Q: `FCc1ccc(OCCOc2ccc(Cl)cc2Cl)c(Cl)n1` was tested. Which “inhibition” value did it give?
A: 2.42% (inactive)

Q: How did the “inhibition” value turn out when `CC/C=C(\C(=O)N[C@@H]1C(=O)N2C(C(=O)OCOC(=O)C(C)(C)C)=C(COC(N)=O)CS[C@H]12)c1csc(N)n1` [cefcapene-pivoxil] was run?
A: -2.87% (inactive)

Q: `Nc1nc(=O)c2sc(=O)n([C@@H]3O[C@H](CO)[C@@H](O)[C@H]3O)c2[nH]1` was tested. Which “inhibition” value did it give?
A: 0.81% (inactive)

Q: For `COC(=O)/C=C/C(=O)OCCN1C(=O)CCC1=O` [diroximel-fumarate], which “inhibition” value is on record?
A: -0.95% (inactive)

Q: How did the “inhibition” value turn out when `O=C(O)c1cc2ccccc2s1` was run?
A: -1.01% (inactive)

Q: With `CC(C)Oc1ccc(-c2nn([C@@H](C)c3oc4ccc(F)cc4c(=O)c3-c3cccc(F)c3)c3ncnc(N)c23)cc1F` as the molecule, how does the “inhibition” value read?
A: 2.74% (inactive)

Q: Which “inhibition” value does the source give for `CC(C)CNc1ccnc(NCc2csc(-c3ccccc3)n2)n1` here?
A: 1.07% (inactive)

Q: `CCCCCCCC/C=C\CCCCCCCC(=O)N[C@@H](CO)Cc1ccc(O)cc1` was tested. Which “inhibition” value did it give?
A: -0.46% (inactive)
